Assay outcomes: PubChem BioAssay, several laboratories
BoNT-F LC inh: BoNT/F light chain protease inhibitors, primary screen, biochemical, flow cytometry, MLPCN library. Botulinum neurotoxin type F light chain protease (Clostridium botulinum). Multiplex microsphere protease cleavage assay. inhibition, % at 10 µM. 360,000 tested, 0.22% active. AID 588497, 2011; in the data active = inhibition above about 35%, passing the limit was not always enough; inconclusive = no clear call, values can overlap the other calls; also: plate controls were buffer without enzyme for full effect and enzyme alone for no effect
Anthrax LF inh2: Bacillus anthracis LF protease inhibitors, primary screen, biochemical, multiplex microsphere, MLPCN library; multiplex microsphere protease cleavage assay; 360,000 tested, 0.12% active; inhibition, % at 10 µM; Lethal factor (Bacillus anthracis), P15917; also: plate controls were buffer without enzyme for full effect and enzyme alone for no effect
MazEF act: activators of E. coli MazEF toxin-antitoxin RNase, primary screen, biochemical, fluorescence, uHTS; FAM/BHQ RNA-DNA oligo cleavage fluorescence, 5 h; 350,000 tested, 0.32% active; activation, % at 20 µM; in the data active = activation above about 50%
Target sequence (P0AE70 whole entry, looked up): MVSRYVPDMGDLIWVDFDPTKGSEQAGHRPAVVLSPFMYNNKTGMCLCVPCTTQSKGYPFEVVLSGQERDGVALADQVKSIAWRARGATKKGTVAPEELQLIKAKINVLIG
DUSP3 inh: VHR1 phosphatase inhibitors, primary screen, biochemical, absorbance, uHTS; recombinant VHR phosphatase, pNPP absorbance; AID 1654, 2009; 290,000 tested, 0.52% active; Dual specificity protein phosphatase 3 (Homo sapiens), P51452; inhibition, % at 13.3 µM; in the data active = inhibition above about 50%
Target sequence (P51452 whole entry, looked up): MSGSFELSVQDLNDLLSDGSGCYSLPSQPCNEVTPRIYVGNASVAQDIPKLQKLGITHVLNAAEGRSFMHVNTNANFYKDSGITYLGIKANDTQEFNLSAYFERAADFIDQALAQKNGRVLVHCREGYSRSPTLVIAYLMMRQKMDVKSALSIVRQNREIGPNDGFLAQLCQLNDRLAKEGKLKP
Bead autofluor: counter-screen for toxin protease inhibitors: compound fluorescence | compound autofluorescence counterscreen, microsphere flow cytometry; stronger effect = higher value | fluorescence intensity (concentration not given with the values) | 360,000 tested, 3.1% active | AID 624483; in the data active = fluorescence intensity above about 16000; inconclusive = no clear call, values can overlap the other calls
BoNT-A LC inh2: BoNT/A light chain protease inhibitors, primary screen, biochemical, flow cytometry, MLPCN library | Botulinum neurotoxin type A light chain protease (Clostridium botulinum A str. ATCC 3502) | multiplex microsphere protease substrate cleavage | inhibition, % at 10 µM | 360,000 tested, 0.17% active | AID 588499, 2011; also: plate controls were buffer without enzyme for full effect and enzyme alone for no effect
Active calls of the source: *; ? = inconclusive; . = no result given. This is a sample that favours compounds with a hit; in the whole collection about 4.1% have one here. Rule as the data show it, unless noted: active = inhibition above about 30%; inconclusive = no clear call, values can overlap the other calls; inactive = below that.

SMILES	BoNT-F LC inh	Anthrax LF inh2	MazEF act	DUSP3 inh	Bead autofluor	BoNT-A LC inh2
CNc1sc(C(=O)c2cccs2)c(N)c1-c1nc2ccccc2s1	-38	11	9	6	2925	6
CCN(CC)S(=O)(=O)c1cccc(C(=O)NC2=NCCS2)c1	?	-8	11	9	4143	-5
COc1ccc(OCCn2cc(/C(N)=N/O)c3ccccc32)cc1	-32	-11	8	3	8855	-2
CCOC(=O)C1=C(C)C(c2ccccc2O)NC(=O)N1 (stereo not drawn)	2	0	9	-22	19487*	2
Cc1ccc(C)c(CSc2nnc(CCN)o2)c1	6	2	7	2	9821	0
O=c1[nH]c2ccccc2nc1/C=C/c1ccc(F)cc1	-8	-1	849*	26	5620	8
COC(=O)Nc1ccc(S(=O)(=O)N(CCO)CCO)cc1	2	0	6	15	22684*	1
COC(=O)c1ccc(NC(=O)CSCc2ccc(C)cc2)cc1	0	-4	-11	6	22818*	1
O=C(CCc1nc(-c2ccccc2)no1)NC1CCCCC1	4	-5	-3	6	21669*	4
COc1cccc2cc(C(=O)NCc3ccc(F)cc3)c(=N)oc12	6	1	11	24	5522	2
Cn1c(SCc2nc(-c3ccc(Cl)cc3)no2)nnc1-c1ccccc1	-5	-3	-19	20	20554*	-1
Cn1c(=O)c2c(nc(CN3CCN(C(=O)c4ccco4)CC3)n2Cc2ccc(Cl)cc2)n(C)c1=O	3	-5	-7	7	18363*	4
COCc1nnc(NS(=O)(=O)c2c(C)cc(C)cc2C)s1	0	0	3	39	23383*	0
Cc1ccc(C)c(C(O)c2ncc(-c3cccc(F)c3)[nH]2)c1 (stereo not drawn)	-4	4	.	.	3984	0
CS(=O)(=O)N1CCN(C(=O)c2ccccc2)C1	0	-2	7	3	16660*	0
Nc1c(C(=O)Nc2ccc(Cl)c(C(=O)O)c2)sc2nc3c(cc12)CCCC3	0	0	0	2	5074	0
O=C(Cc1ccc(F)cc1)N1CCOCC1	19	-4	4	9	3314	-2
O=C(COc1ccc(F)c(Cl)c1)N1CCCCCCC1	-17	-2	-4	-2	3868	-2
O=C(NCc1ccco1)/C(=C\c1cccs1)NC(=O)c1ccco1	5	-3	3	22	2006	0
COc1ccc2nc(N3CCCC3)c(C#N)cc2c1	-5	0	70*	-19	3689	6
Cc1cc(C(=O)CSc2nc3ccccc3[nH]2)c(C)n1CC1CCCO1 (stereo not drawn)	-10	-5	-4	9	17964*	-8
CCOC(=O)C1=C(C)NC(=O)NC1c1ccc(-c2ccc(F)cc2)o1 (stereo not drawn)	-1	8	1	52*	4987	1
O=C(CC[C@H]1O[C@@H](n2ccc(=O)[nH]c2=O)[C@H](O)[C@@H]1O)N[C@H](Cc1ccccc1)C(=O)NC1CCCCC1	-1	0	.	.	5713	-1
Cc1cc(C)cc(N=C2NC(=O)/C(=C/c3cccs3)S2)c1	-5	2	-1	-4	2107	1
COc1cccc(N2CCN(Cc3cccnc3)CC2)c1	-4	-4	5	27	20710*	0
SMILES	BoNT-F LC inh	Anthrax LF inh2	MazEF act	DUSP3 inh	Bead autofluor	BoNT-A LC inh2
COc1cc(OC)cc(-c2nc3cc(C)ccc3o2)c1	-2	-10	-6	-10	22263*	-1
O=C([C@@H]1CC=C[C@@H]2CCN(C3CCCCC3)C(=O)[C@@H]21)N1CCN(c2ccccc2)CC1	3	-4	11	.	3523	0
COc1ccc(C)cc1Nc1n[n+](-c2ccccc2)c(-c2cc([N+](=O)[O-])cc(OC)c2O)s1	-23	-8	445*	28	5888	0
CCCn1c(SC(C)C(=O)O)nc2ccccc21 (stereo not drawn)	4	-2	2	-13	21928*	2
O=C(O)C1C(c2ccccc2)C(C(=O)OCc2ccco2)C1c1ccccc1 (stereo not drawn)	-1	-1	1	6	23151*	-1
CCC1Oc2ccc(C)cc2N(Cc2cccc(C)c2)C1=O (stereo not drawn)	-7	-2	-11	-7	17288*	?
CCCCNC(=S)NCc1ccc2c(c1)cc(C)n2C	-76	-42	15	-11	3100	30*
